Bioassay records deposited in PubChem by National Center for Advancing Translational Sciences (NCATS).
In the library only some 0.54% were active in any assay of this set; here they are far more common.
AT treatment: candidate therapy for ataxia-telangiectasia. F2112 A-T fibroblasts, KAP-1 phosphorylation AlphaLISA; neocarzinostatin DNA damage 30 min before lysis. Potency, µM (top dose mostly 57.5 µM), for the others: at the highest dose activation, most hits filed as activators. AID 485349. hit rate 0.19% among 320,000; also: potency is read from the fitted curve at half-maximal effect; % of control where 0% means no effect; nearly all actives have a fitted effect of over 45% in size
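ATM-like activity read as KAP-1 phosphorylation via AlphaLISA donor/acceptor antibody pairs after lysis and 6 hr at 25C. Cells were ATM-null patient fibroblasts (F2112, hTERT), dosed 60 min, then exposed to the DSB inducer NCS for 30 min.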
TRPML1 inh: blocks the human TRPML1 channel | Q9GZU1 | TRPML1-inducible cells, Ca2+ dye fluorescence, FDSS; stronger effect = lower value; inhibition of EC80 agonist-evoked calcium signal | activity change, negative = inhibition, % (test concentration not listed) | hit rate 0.02% among 390,000; in the data active = activity change below about -50%; inconclusive = between about -30% and that limit;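 also: stimulus is agonist 54-4 at its EC80 concentration; % is scaled to controls: 0 for no effect and ±100 for the full control effect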
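Tet-induced TRPML1-DL cells loaded with Ca8 no-wash calcium dye were read kinetically on FDSS. Compound addition was followed by EC80 agonist 54-4 (4 uM final); inhibition was read over 110 s.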
Vif-A3G inh: inhibitors of Vif-APOBEC3G interaction; AID 602310; HeLa A3G-eYFP + Vif (tagged APOBEC3G with the HIV-1 protein that degrades it), YFP fluorescence, overnight; Q9HC16; hit rate 0.076% among 410,000; Potency, µM (titrated, usually from 46.1 µM), for inactives: at the highest dose activity, negative = active, usual class: inhibitors; also: potency is read from the fitted curve at half-maximal effect; % is scaled to controls: 0 for no effect and ±100 for the full control effect; nearly all actives have a fitted effect of over 60% in size
Target sequence (Q9HC16 whole entry, looked up): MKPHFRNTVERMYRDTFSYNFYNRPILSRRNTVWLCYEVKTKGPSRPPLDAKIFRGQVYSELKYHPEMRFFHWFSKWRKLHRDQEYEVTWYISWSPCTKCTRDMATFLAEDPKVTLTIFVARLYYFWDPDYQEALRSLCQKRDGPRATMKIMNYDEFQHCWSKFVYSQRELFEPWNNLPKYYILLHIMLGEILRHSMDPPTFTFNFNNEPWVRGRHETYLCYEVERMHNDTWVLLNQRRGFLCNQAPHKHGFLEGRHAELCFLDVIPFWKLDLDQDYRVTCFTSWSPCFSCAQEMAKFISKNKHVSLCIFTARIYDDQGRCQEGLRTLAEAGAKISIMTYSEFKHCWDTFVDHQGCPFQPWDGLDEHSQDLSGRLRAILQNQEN
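HeLa cells stably expressing Vif and C-terminally eYFP-tagged A3G, seeded overnight at 37 deg C, then exposed to compound by pintool overnight at 37 deg C. Rise in yellow fluorescence (Ex 488/Em 500-530, Acumen) marks blocked Vif-driven A3G degradation.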
TRPML1 agonist: agonists of human TRPML1 channel. TRPML1-expressing cells, Ca2+ dye fluorescence, FDSS. activation, % (test concentration not listed). hit rate 0.12% among 410,000. AID 624414; in the data active = activation above about 50%; inconclusive = mostly about 30% to 49%; also: 0% is about no effect
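Tetracycline-induced TRPML1-DL cells are seeded and incubated overnight before loading with a no-wash Ca2+ dye and quencher. Agonist activity is taken from the 110 s fluorescence read following compound pin-transfer on an FDSS, before EC80 54-4 challenge.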
Vif-APOBEC3F blk: inhibitors of Vif-A3F interaction. HeLa A3F-eYFP + Vif (tagged APOBEC3F with the HIV-1 protein that degrades it), YFP fluorescence increase. Potency, µM (highest dose often 46.1 µM), without a hit: at the top dose activity, negative = active. hit rate 0.2% among 390,000. AID 602313; also: potency is read from the fitted curve at half-maximal effect; % of control where 0% means no effect; nearly all actives have a fitted effect of over 65% in size
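Fluorescence increase (Ex 488/Em 500-530) after overnight compound treatment at 37 deg C flags inhibition of Vif-driven A3F-eYFP loss in stable HeLa A3F-eYFP/Vif cells seeded overnight beforehand.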
Numbers without * were called inactive. Unless noted, calls follow the shape of the dose curve; as a rule, active = well fitted curve in the direction sought with a large enough effect; inconclusive = small, poorly fitted or top-dose-only effect, or another doubt; inactive = no such curve, though single readings can be large; an effect the other way counts as inactive or inconclusive.

What do the screens show for `CCOC(=O)COc1ccc(S(=O)(=O)N2CCN(c3ccccc3)CC2)cc1`?
AT treatment: 25µM*; TRPML1 inh: 0; Vif-A3G inh: 1%; TRPML1 agonist: 1; Vif-APOBEC3F blk: -4%

How did C[C@H](CO)N1C[C@H](C)[C@@H](CN(C)S(=O)(=O)c2cccc(F)c2)OCc2cnnn2CCCC1=O do in these assays?
TRPML1 inh: 0; Vif-A3G inh: -1%; TRPML1 agonist: 0; Vif-APOBEC3F blk: -1%

Results for Cn1nnnc1SCCNCc1cc(Br)ccc1OCc1ccccc1Cl ?
TRPML1 inh: 83; Vif-A3G inh: -15%; TRPML1 agonist: 5; Vif-APOBEC3F blk: 13µM*

How did O=C(/C=C/c1ccco1)NCC1COc2ccccc2O1 (configuration not stated) do in these assays?
AT treatment: 25µM*; TRPML1 inh: 4; Vif-A3G inh: 1%; TRPML1 agonist: 1; Vif-APOBEC3F blk: -1%

How did CCCCCCCCCC[n+]1ccc(/C=C/c2c(C)[nH]c3ccccc23)c2ccccc21 do in these assays?
Vif-A3G inh: 7%; TRPML1 agonist: 3

How did Cc1cccc2cc(COC(=O)COc3ccccc3)c(=O)[nH]c12 do in these assays?
AT treatment: 22µM*; TRPML1 inh: -9; Vif-A3G inh: 1%; TRPML1 agonist: 0; Vif-APOBEC3F blk: 0%

What do the screens show for `COc1cc(/C=C2/SC(=S)N(Cc3ccccc3)C2=O)cc(Cl)c1O`?
AT treatment: -8%; TRPML1 inh: -3; Vif-A3G inh: inconclusive; TRPML1 agonist: 65*; Vif-APOBEC3F blk: -747%

Results for CCOC(=O)COc1ccc(S(=O)(=O)N2CCN(c3ccc(F)cc3)CC2)cc1 ?
AT treatment: 0%; TRPML1 inh: -6; Vif-A3G inh: -1%; TRPML1 agonist: 0; Vif-APOBEC3F blk: -2%

Results for Cc1ccc(N2C(=O)CS/C2=C(\C(Cl)=C(Cl)Cl)[N+](=O)[O-])cc1 ?
TRPML1 inh: 12; Vif-A3G inh: inconclusive; TRPML1 agonist: 1; Vif-APOBEC3F blk: 25µM*

Results for O=C1CSC(c2ccc(Cl)cc2)N1c1cccnc1 (configuration not stated) ?
AT treatment: -2%; TRPML1 inh: -22; Vif-A3G inh: -2%; TRPML1 agonist: 78*; Vif-APOBEC3F blk: -23%

How did COc1ccccc1-c1c(C#N)c(N)nc2c1CCc1ccccc1-2 do in these assays?
AT treatment: 22µM*; TRPML1 inh: -2; Vif-A3G inh: inconclusive; TRPML1 agonist: 0; Vif-APOBEC3F blk: -11%

Results for CCN1CCc2c(sc(NC(=O)Nc3ccc(Cl)c(Cl)c3)c2C(N)=O)C1 ?
AT treatment: 25µM*; TRPML1 inh: -17; Vif-A3G inh: inconclusive; TRPML1 agonist: 81*; Vif-APOBEC3F blk: inconclusive

How did O=C(Nc1ccc(Cl)cc1)Nc1nc(-c2ccccc2O)cs1 do in these assays?
AT treatment: 40µM*; TRPML1 inh: -2; Vif-A3G inh: 1%; TRPML1 agonist: 0; Vif-APOBEC3F blk: -4%

Results for O=C(NC(=S)Nc1ccc(N2CCCCC2)c(Cl)c1)c1ccc2c(c1)OCCO2 ?
AT treatment: 7%; TRPML1 inh: 5; Vif-A3G inh: -26%; TRPML1 agonist: 1; Vif-APOBEC3F blk: 10µM*

What do the screens show for `C=CCn1c(=N)n(CC(=O)c2ccc(Cl)cc2)c2ccccc21`?
AT treatment: 16µM*; TRPML1 inh: -8; Vif-A3G inh: -10%; TRPML1 agonist: 1; Vif-APOBEC3F blk: -12%

Results for CCn1c(SCc2cccc(F)c2)nnc1-c1ccncc1 ?
AT treatment: 4.5µM*; TRPML1 inh: 12; Vif-A3G inh: 0%; TRPML1 agonist: -1; Vif-APOBEC3F blk: -9%

How did COc1ccccc1Nc1nc(Cl)c(C=O)s1 do in these assays?
AT treatment: -7%; TRPML1 inh: -7; Vif-A3G inh: inconclusive; TRPML1 agonist: 0; Vif-APOBEC3F blk: inconclusive

Results for C[C@@H]1CCCCO[C@H](CN(C)S(=O)(=O)c2cn(C)cn2)[C@@H](C)CN([C@H](C)CO)C(=O)c2cc(NC(=O)c3ccncc3)ccc2O1 ?
Vif-A3G inh: 2%; Vif-APOBEC3F blk: 1%

What do the screens show for `CSc1nsc(/C=C/Nc2ccc(F)cc2)c1C#N`?
AT treatment: -1%; TRPML1 inh: 10; Vif-A3G inh: inconclusive; TRPML1 agonist: 0; Vif-APOBEC3F blk: 22µM*

How did CC(C)COc1ccc(C(=O)N/C(=C\c2cccc([N+](=O)[O-])c2)C(=O)O)cc1 do in these assays?
AT treatment: 10%; TRPML1 inh: 2; Vif-A3G inh: 0%; TRPML1 agonist: 0; Vif-APOBEC3F blk: -2%

Results for Cc1cccc(NC(=O)CSc2nc(=O)n(Cc3ccccn3)c3c2CCC3)c1C ?
TRPML1 inh: 2; Vif-A3G inh: 2%; TRPML1 agonist: 2; Vif-APOBEC3F blk: 2%

How did C=CCN1c2ccccc2[C@]23C[C@@H](C(=O)OC)N(C(C)=O)C2=NC(C(=O)OC)=C(C(=O)OC)[C@H]13 do in these assays?
AT treatment: 13µM*; TRPML1 inh: -14; Vif-A3G inh: 1%; TRPML1 agonist: 0; Vif-APOBEC3F blk: -7%

Results for COc1ccc(NC(=O)N2CCN3CCCCC3C2)cc1OC (configuration not stated) ?
TRPML1 inh: -51*; Vif-A3G inh: 5%; TRPML1 agonist: 1; Vif-APOBEC3F blk: -8%

What do the screens show for `Cc1[nH]c2ccccc2c1/C=N/NC(=O)c1cccc([N+](=O)[O-])c1`?
AT treatment: 6%; TRPML1 inh: -1; Vif-A3G inh: -4%; TRPML1 agonist: 0; Vif-APOBEC3F blk: 3%

What do the screens show for `COc1ccccc1CCC(=O)Nc1ccc2c(c1)c(=O)n(C)n2Cc1ccc(F)cc1`?
TRPML1 inh: 8; Vif-A3G inh: inconclusive; TRPML1 agonist: 1

Results for CCCCN(CCCC)S(=O)(=O)c1ccc(C(=O)Nc2sc3c(c2C(N)=O)CCN(CC)C3)cc1 ?
TRPML1 inh: -18; Vif-A3G inh: inconclusive; TRPML1 agonist: 3; Vif-APOBEC3F blk: 28µM*

How did COc1cc(/C=N/N2C(=O)CSC2=S)ccc1O do in these assays?
AT treatment: -1%; TRPML1 inh: -15; Vif-A3G inh: -3%; TRPML1 agonist: 2; Vif-APOBEC3F blk: 6%

What do the screens show for `COc1ccccc1CNc1ccc(-c2nc(-c3cccc(C)c3)no2)cc1[N+](=O)[O-]`?
TRPML1 inh: -4; Vif-A3G inh: 1%; TRPML1 agonist: 0; Vif-APOBEC3F blk: -1%

What do the screens show for `C[C@H]1CN([C@@H](C)CO)C(=O)CCCn2nncc2CO[C@H]1CN(C)S(=O)(=O)c1cccc(F)c1`?
TRPML1 inh: -65*; Vif-A3G inh: 2%; TRPML1 agonist: 0; Vif-APOBEC3F blk: -25%
